According to PubChem BioAssay (EPA / NIEHS):
The source made the active and inactive calls. The calls were made as follows: active = hit-call score of the fitted dose curve at least 0.9, where 1 is the maximum; inactive = score below 0.9.

Test: APR_HepG2_NuclearSize_24hr: Apredica 24-hour HepG2 Assay for Nuclear Size (AID 2282907)
Details: high-content imaging, actives raise or lower the signal
Protocol: APR_HepG2_24hr is a cell-based, multiplexed-readout assay that uses HepG2, a human liver cell line, with measurements taken at 24 hours after chemical dosing in a 384-well plate.APR_HepG2_NuclearSize_24hr is one of 10 assay component(s) measured or calculated from the APR_HepG2_24hr assay. It is designed to make measurements of cell phenotype, a form of morphology reporter, as detected with fluorescence intensity signals by HCS Fluorescent Imaging technology.Data from the assay component APR_HepG2_NuclearSize_24hr was analyzed into 1 assay endpoint. This assay endpoint, APR_HepG2_NuclearSize_24hr, was analyzed with bidirectional fitting relative to DMSO as the negative control and baseline of activity. Using a type of morphology reporter, measures of all nuclear dna for gain or loss-of-signal activity can be used to understand the signaling at the nuclear-level. Furthermore, this assay endpoint can be referred to as a primary readout, because this assay has produced multiple assay endpoints where this one serves a signaling function. To generalize the intended target to other relatable targets, this assay endpoint is annotated to the cell morphology intended target family, where the subfamily is organelle conformation.
Cells were treated with dimethyl sulfoxide (DMSO) as a solvent control at a final concentration of 0.5% v/v or with compounds in DMSO with a resulting final DMSO concentration of 0.5% v/v. Compound treatment was done at concentrations of 0.39, 0.78, 1.56, 3.12, 6.24, 12.5, 25, 50, 100, and 200 uM in duplicate on each plate. Cells were treated with compounds for 1, 24, or 72 hr. Carbonyl […] m-chloro-phenylhydrazone (CCCP) and taxol were used as positive controls for mitochondrial function and cytoskeletal stability, respectively; DMSO served as the negative control for this experiment. Cells were fixed by the direct addition of 50 uL formaldehyde in Hank's Balanced Salt Solution (HBSS) to a final concentration of 3.7%. After incubation in the fixation medium for 30 min at room temperature (293-298 K), cells were rinsed twice with HBSS and treated with cell permeabilization buffer (16 uL of 0.5% Triton X-100) for 10 min at room temperature (293-298 K) before labeling. For mitochondrial membrane potential and mitochondrial measurements, pre-fixed cells were incubated with 50 uL of MitoTracker Red CMXRos (Invitrogen) at a concentration of 250 nM for 30 min before fixation. In the remaining cases, post-fixed cells were labeled by incubation with a multiplexed mixture of primary antibodies in HBSS for 60 min at room temperature (293-298 K) to detect immunoreactivity of c-Jun (1:500), phospho-histone H3 (1:100), phospho-histone H2A.x (1:200), p53 (1:400), alpha-tubulin (1:200) and Hoechst 33342 (2 ug/mL). Cells were labeled for multiplexed imaging on two separate plates: a) Hoechst 33342, MitoTracker Red, phospho-histone H3, and alpha-tubulin, and b) Hoechst 33342, phospho-histone H2A.x, and c-Jun. A final rinse with HBSS (50 uL) was performed before analysis. The primary and secondary antibodies for the proteins were phospho-histone H3 (rabbit anti-phospho-histone H3 and FITC-donkey anti-rabbit IgG), phospho-histone H2A.x (mouse anti-phospho-histone H2A.x and FITC-donkey anti-mouse IgG), c-Jun (rabbit anti-phospho-c-Jun and Cy3-donkey anti-rabbit IgG), p53 (sheep anti-p53 and Cy5-donkey anti-sheep IgG), alpha-tubulin (mouse anti-alpha-tubulin and Cy5-donkey anti-mouse IgG). These antibodies are available as the CellCiphr HepG2 assay kit (Millipore).Digital images of each well were captured using a Cellomics ArrayScan VTI (Thermo Scientific Cellomics) (0.8 NA objective, 0.63x optical coupler, and XF-93 filter set) at 20x magnification. The images were acquired using the autofocus feature of the ArrayScan instrument, which entails the following steps. First, the camera focuses on channel 1 (Hoechst 33342), where nuclei are identified. Second, a Z offset of 1 um is used for capturing mitochondria (MitoTracker Red). […]

Row | SMILES | outcome | AC50
1 | C1=Cc2cccc3cccc1c23 | inactive | –
2 | c1ccc(NNc2ccccc2)cc1 | inactive | –
3 | O=[N+]([O-])C(Br)(CO)CO | inactive | –
4 | Cc1cc(N=Nc2ccccc2C)ccc1N | inactive | –
5 | O=P(OCCCl)(OCCCl)OCCCl | inactive | –
6 | Clc1ccc(C(c2ccc(Cl)cc2)C(Cl)(Cl)Cl)cc1 | – | 56.5 µM (active)
7 | c1ccc(C2CO2)cc1 (stereo not given) | inactive | –
8 | CC(C)(OOC(C)(C)c1ccccc1)c1ccccc1 | inactive | –
9 | COC(=O)Nc1nc2ccccc2[nH]1 | inactive | –
10 | Clc1ccc(C(c2ccc(Cl)cc2)C(Cl)Cl)cc1 | inactive | –
11 | CCCCCOC(=O)c1ccccc1C(=O)OCCCCC | inactive | –
12 | CN(C)c1ccc(C(=O)c2ccc(N(C)C)cc2)cc1 | inactive | –
13 | O=Cc1ccco1 | inactive | –
14 | O=C(Nc1ccccc1)c1ccccc1I | inactive | –
15 | OCCCBr | inactive | –
16 | CN(C)C(=O)Nc1ccc(Cl)cc1 | inactive | –
17 | CNC(=O)Oc1cccc2c1OC(C)(C)C2 | inactive | –
18 | Cc1ccc(N)cc1 | inactive | –
19 | CC(C)(O)c1cnn2c(-c3ccc(F)c(-c4c(F)cccc4C#N)c3)cnc2n1 | inactive | –
20 | CCN(CC)N=O | inactive | –

Row | SMILES | outcome | AC50
21 | COP(=S)(OC)SCN1C(=O)c2ccccc2C1=O | inactive | –
22 | Cc1ccc(N=C=O)cc1N=C=O | inactive | –
23 | N#CC(Br)(Br)C(N)=O | inactive | –
24 | COc1cc(C=O)cc2c1[C@H](COC(N)=O)[C@]1(OC(C)=O)ON2C[C@H]2[C@@H]1N2C(C)=O | inactive | –
25 | Nc1ccc(Oc2ccc(N)cc2)cc1 | inactive | –
26 | CC(O)CCO (stereo not given) | inactive | –
27 | COC(=O)c1ccccc1N | inactive | –
28 | CCCCCCCCOC(=O)c1ccc(C(=O)OCCCCCCCC)c(C(=O)OCCCCCCCC)c1 | inactive | –
29 | N#CC(Br)Br | inactive | –
30 | [As]#[In] | inactive | –
31 | Cc1ccc(N)c(N)c1 | inactive | –
32 | CCC[CH2][Sn]([Cl])([CH2]CCC)[CH2]CCC | inactive | –
33 | Clc1ccccc1Cl | inactive | –
34 | [Cl-].[Cl-].[Hg+2] | – | 31.9 µM (active)
35 | CCCCC(CC)COC(=O)c1ccc(C(=O)OCC(CC)CCCC)c(C(=O)OCC(CC)CCCC)c1 (stereo not given) | inactive | –
36 | Nc1ccc(Cc2ccc(N)cc2)cc1 | inactive | –
37 | c1ccc2c(c1)-c1cccc3cccc-2c13 | inactive | –
38 | Clc1ccc(Cl)c(Cl)c1 | inactive | –
39 | CC(C)(C)C(O)(CCc1ccc(Cl)cc1)Cn1cncn1 (stereo not given) | inactive | –
40 | C[C@]12C=CC3=C4CCC(=O)C=C4CC[C@H]3[C@@H]1CC[C@@H]2O | inactive | –
